# Only some compounds are listed: those with a hit (about 12% of all), similar ones and a draw of the others.
# AMA1 RON2 block: inhibitors of Plasmodium falciparum AMA1-RON2 interaction; AlphaScreen AMA1-biotinylated RON2 peptide binding; Potency, µM (top dose mostly 58.2 µM), for inactives: at the highest dose activity change, negative = inhibition, usual class: inhibitors; 360,000 tested, 0.2% active; AID 720542;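 note: 0% = vehicle wells and -100% = peptide control; nearly all actives have a fitted effect of over 45% in size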
#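 AMA1 (3D7) with his tag at 25 nM final met compounds first, then biotinylated RON2 peptide at 25 nM; detection used donor plus acceptor beads, 10 µg/mL apiece, read by AlphaScreen after 30 min at room temperature.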
# NS1 inh: influenza NS1 inhibition. Potency, µM (highest dose often 46.1 µM), for inactives: top-dose activity, positive = more growth. 270,000 tested, 0.4% active; calls by dose curve; note: actives are rising curves; nearly all actives have a fitted effect of over 50% in size
#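 OD600 was taken as the measure of yeast growth restored by compound in an NS1-expressing S. cerevisiae strain. Cells had been washed out of glucose medium and diluted 1:100 into galactose -URA medium, pH 6.0.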
# HCV inhibitor: blocks hepatitis C virus; Huh7.5.1 HCVcc-Cre infection, luciferase reporter, 44 h; Potency, µM (doses to about 41.8 µM), for the others: at the top dose activity change, negative = inhibition, hits mostly inhibitors; 340,000 tested, 3.4% active; AID 651820; note: % is set by controls: 0 for no effect and ±100 for the full control effect
#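 Cells seeded at 1,000/well and cultured 4 h, then compounds added followed by HCVcc-Cre virus (~0.5 moi). After 44 h further culture, luciferase substrate was added, plates held 15 min at room temperature, and luminescence read for 15 sec.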
# Pf growth 48h: P. falciparum growth inhibition at 48 hours (one generation) | P. falciparum luciferase growth in erythrocytes, 48 h | Potency, µM (series often up to 28.7 µM), for inactives: at the highest dose activity change, negative = inhibition, most hits filed as inhibitors | 310,000 tested, 5.9% active; note: % is set by controls: 0 for no effect and ±100 for the full control effect
#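 Cell-based growth assay: transgenic P. falciparum expressing firefly luciferase, cultured in red cells within RPMI 1640 containing 0.5% w/v Albumax, 24 mM bicarbonate and gentamycin. A drop in luciferase activity indicates inhibition.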
# SARS PLP yeast: blocks SARS-CoV papain-like protease in a yeast assay | S. cerevisiae expressing SARS-CoV PLpro, growth rescue | 330,000 tested, 0.19% active | Potency, µM (highest dose often 32.9 µM), without a hit: top-dose activity, positive = growth rescue, actives largely listed as activators; calls by dose curve; note: 0% is about no effect; nearly all actives have a fitted effect of over 55% in size
# Pf growth 96h: P. falciparum growth inhibition at 96 hour, primary screen for plastid delayed-death inhibitors | P. falciparum luciferase reporter growth, 96 h | Potency, µM (doses to about 28.7 µM), without a hit: at the highest dose activity change, negative = inhibition, most hits filed as inhibitors | 320,000 tested, 6.9% active; note: % is set by controls: 0 for no effect and ±100 for the full control effect
#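 Infected RBCs, 2% Hct / 0.05% parasitemia final; luciferase-reporter P. falciparum; cpd 96 h, 37 C, 5% CO2; luciferase detection reagent; luminescence.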
# Starred values were filed as active, the others as inactive; ? = inconclusive; nt = no result given; [ ] = remark or other dose. Unless noted, calls come from the whole dose curve; as a rule, active = well fitted curve in the direction sought with a large enough effect; inconclusive = small, poorly fitted or top-dose-only effect, or another doubt; inactive = no such curve, though single readings can be large; an effect the other way counts as inactive or inconclusive. Potency is the fitted concentration of half-maximal effect.
SMILES,AMA1 RON2 block,NS1 inh,HCV inhibitor,Pf growth 48h,SARS PLP yeast,Pf growth 96h
O=C(COC(=O)COc1ccc(Cl)cc1)NC1CC1,4%,nt,31%,28%,7%,21%
CCN(C(=O)CN1CCN(S(=O)(=O)c2ccccc2C(F)(F)F)CC1)c1c(N)n(Cc2ccccc2)c(=O)[nH]c1=O,6%,-14%,10%,-13%,24%,?
FC(F)(F)c1cc(-c2ccccc2)nc(N2CCOCC2)n1,18%,7%,8.9µM*,34%,1%,105%
O=C(C[n+]1cc(-c2ccc(F)cc2)n2c1CCC2)OCc1ccccc1,-1%,-1%,13%,14%,-23%,10%
COc1ccc(-c2cc(-c3ccco3)[nH]c(=O)c2C#N)cc1OC,3%,1%,-3%,-1%,1%,1%
COc1cccc(C(=O)NC(=S)Nc2ccc(N(C)C)cc2)c1,?,-4%,-18%,143%,-17%,-19%
Cc1ccc2nc(SCC(=O)NC3CCCc4ccccc43)[nH]c2c1 (centres undefined),-2%[2.32 µM],10%,11µM*,-13%,-12%,-29%
CC(Cc1cccs1)NC(=O)Nc1ccccc1 (centres undefined),-3%,-11%,-7%,42%,5%,2.9µM*
CC1CC(NC(=O)c2c(O)nc3sccn3c2=O)CC(C)(C)C1 (centres undefined),62%,nt,3%,13µM*,0%,?
OC(CNCc1ccc(-c2ccccc2)cc1)c1ccccc1 (centres undefined),-3%,nt,-27%,?,6%,0%
C[C@H](NC(=O)c1ccc(Cl)c(Cl)c1)c1ccc(-c2ccccc2)cc1,nt,0%,nt,nt,nt,nt
CCN1N=C(c2ccccc2)Cn2c1nc1ccccc12,128%,-32%,?,nt,1%,6.6µM*
C[C@@H]1CN([C@@H](C)CO)C(=O)CCCn2nncc2CO[C@@H]1CN(C)C(=O)c1ccccc1,-2%,nt,nt,nt,nt,nt
CCCOCc1ccc(O)c2ncccc12,-60%,-79%,5.6µM*,12µM*,-17%,4.7µM*
CCC(Oc1ccc(F)cc1)C(=O)N1CCCCCCC1 (centres undefined),32%,19%,15%,1%,0%,0%
Cc1noc(C)c1COc1ccc(C(=O)OCC(=O)N2CC(=O)Nc3ccccc32)cc1,5%,-23%,18%,4.7µM*,-19%,?
O=C1C(NS(=O)(=O)c2ccc(Br)cc2)=C(N2CCCCC2)C(=O)c2ccccc21,16µM*,-19%,?,12µM*,0%,9.3µM*
CSc1ncnc2nc[nH]c12,nt,-24%,nt,nt,nt,nt
O=C(NCCc1cccc(Cl)c1)c1cccs1,-16%,-45%,-10%,64%,-4%,?
Cc1cc(C)nc(NC(N)=NC2CCCCC2)n1,2%,5%,?,?,13%,-7%
O=C(CN(C(=O)CSc1nnc(COc2ccccc2)o1)c1ccc(F)cc1)NC1CCCC1,1%,-30%,?,9%,-3%,7%
O=C(NC(=S)N1CCN(c2ccc(C(F)(F)F)cc2[N+](=O)[O-])CC1)c1cccs1,-5%,19%,7%,-6%,-39%,4.1µM*
O=C1NC(c2ccccc2)=C(c2nc3ccccc3s2)C(c2ccc(O)cc2)N1 (centres undefined),3%,24%,nt,2.1µM*,6%,7.4µM*
O=C(Nc1ccccc1)c1ccc(Br)c(S(=O)(=O)Nc2ccccn2)c1,6%,-2%,20%,10%,1%,-21%
COc1ccc(CCNC(=O)c2ccc(-c3ccc([N+](=O)[O-])cc3Cl)o2)cc1OC,-30%,-33%,7.1µM*,27%,-26%,-23%
SMILES,AMA1 RON2 block,NS1 inh,HCV inhibitor,Pf growth 48h,SARS PLP yeast,Pf growth 96h
Cc1ccc(Cl)cc1N1CCN(C(=O)C2CCN(S(=O)(=O)c3c(C)nn(C)c3C)CC2)CC1,-12%,-56%,11µM*,8.3µM*,6%,nt
COc1ccc(CCNC(=O)CN(c2ccccc2OC)S(=O)(=O)c2ccc(C)cc2)cc1,-5%,nt,?,4.1µM*,0%,100%
Cc1noc(C)c1C(=O)N1CCCC(C)(C(=O)NS(=O)(=O)C2CC2)C1 (centres undefined),-1%,nt,nt,nt,nt,nt
Cc1cc(-c2ccc(Cl)cc2)n2nc(C)cc2n1,19%,-3%,?,-1%,-4%,10µM*
NC(=O)CC(NC(=O)c1ccccc1)c1ccc(NCCc2ccc(Cl)cc2)c([N+](=O)[O-])c1 (centres undefined),-10%,-3%,?,13µM*,1%,?
CC(=O)Nc1ccc(S(=O)(=O)Nc2cccc(-c3nc4ccccc4o3)c2)cc1,-10%,19%,13µM*,nt,13%,14%
CCn1cc(CN2CCc3c([nH]c4ccccc34)C2c2cccc(OC)c2OC)c(C)n1 (centres undefined),-24%,2%,-6%,12µM*,-2%,0%
CCC(=O)Nc1sc2c(c1C(=O)OC)CCN(Cc1ccccc1)C2,-24%,-14%,?,?,1%,-4%
CCN(CC(=O)Nc1ccc(OC)cc1)C(=O)c1ccc2c(=O)n3c(nc2c1)CCC3,-9%,nt,17%,?,0%,?
COc1ccc(CN2CC(=O)N(c3ccccc3C)C2=S)cc1OC,-3%,nt,?,9.3µM*,1%,96%
O=C(CCn1cnnn1)Nc1ccccc1F,-6%,nt,11%,13%,0%,4.7µM*
CCc1ccc(N2CC(C(=O)OCC(=O)Nc3ccc([N+](=O)[O-])cc3)CC2=O)cc1 (centres undefined),-22%,nt,0%,?,-5%,-6%
COc1ccc(OC)c(S(=O)(=O)NC(C)c2cnn(-c3ccccn3)c2C)c1 (centres undefined),-2%,30%,42%,7%,6%,15µM*
Cc1ccc(NC(=O)CCS(=O)(=O)c2cccc3nonc23)cc1,-9%,nt,10%,1%,-2%,19%
C=CCn1c(C)cc(-c2csc(NCC)n2)c1C,-21%,1%,10µM*,?,-4%,?
CCOc1ccc(/C=N/NC(=O)c2ccccc2O)cc1CN1CC2CC(C1)c1cccc(=O)n1C2 (centres undefined),38%,nt,2%,?,-2%,13µM*
O=C(CSc1cc(Cl)ccc1Cl)NC1CCCc2ccccc21 (centres undefined),10%,-5%,?,1%,8%,?
CCN(CC)S(=O)(=O)c1ccc(N2CCOCC2)c(NS(=O)(=O)c2ccc(C)c(C)c2)c1,-1%,3%,?,7.4µM*,-9%,4.1µM*
O=C(CN(C(=O)CCC(=O)Nc1nccs1)c1cccc(C(F)(F)F)c1)NCC1CCCO1 (centres undefined),3%,-8%,-6%,12%,2%,3%
COc1ccc(-c2cc(C(F)(F)F)n3nc(C(=O)N(C)Cc4ccccc4)cc3n2)cc1OC,24%,6%,10µM*,6.6µM*,1%,-35%[5.75 µM]
